From the supplement of paper PMC6555819 come the findings set out here.

What all share (test): PBM binding z-score (relative to random genomic background probes); higher = stronger binding; sequences stand for … in GC…GCGATTGACAGCGTAGAATGAAGG
In assay [1] the test system is FXR:RXRa (NR concentration 270 nM, RXRa partner concentration 90 nM). The essentials: (§1)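 Random background probes are the reference for binding z-scores. These scores derive from regression-normalized fluorescence on custom Agilent 4×180K protein-binding microarrays incubated 1 h with ligand-free nuclear receptor dimers. Binding was detected with antibodies against each partner (one per run).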

The subject of assay [2] is LXRa:RXRa (NR concentration 270 nM, RXRa partner concentration 90 nM). A digest of the protocol:
as §1

Assay [3] has as its system LXRa homodimer (NR concentration 270 nM). A digest of the protocol: as §1
Assay [4] concerns LXRb:RXRa (NR concentration 270 nM, RXRa partner concentration 90 nM). The essentials: as §1
For assay [5], the system named is LXRb homodimer (NR concentration 270 nM). A digest of the protocol: as §1
Assay [6] relates to PPARa:RXRa (NR concentration 270 nM, RXRa partner concentration 90 nM). A digest of the protocol: as §1
Assay [7] has as its system PPARg:RXRa (NR concentration 180 nM, RXRa partner concentration 90 nM). The essentials:
as §1

Assay [8] has as its system PPARg:RXRa 270nM:90nM, anti-RXR (NR concentration 270 nM, RXRa partner concentration 90 nM). A digest of the protocol:
as §1

Assay [9] relates to PPARg:RXRa 30nM:10nM, anti-RXR (NR concentration 30 nM, RXRa partner concentration 10 nM). The essentials:
as §1

Assay [10] concerns PPARg:RXRa 90nM:30nM, anti-RXR (NR concentration 90 nM, RXRa partner concentration 30 nM). The essentials: as §1
Assay [11] has as its system PPARg:RXRa DBDmut IVT, anti-RXR (DBD mutation: RXRa K156A/R161A, NR concentration 270 nM, RXRa partner concentration 90 nM). A digest of the protocol:
as §1

The test system of assay [12] is PPARg:RXRa IVT, anti-PPARg (NR concentration 270 nM, RXRa partner concentration 90 nM). The essentials:
as §1

Assay [13] relates to PPARg DBDmut:RXRa IVT, anti-PPARg (DBD mutation: PPARg1 K132A/R137A, NR concentration 270 nM, RXRa partner concentration 90 nM). The essentials:
as §1

In assay [14] the test system is PPARg DBDmut IVT, anti-PPARg (DBD mutation: PPARg1 K132A/R137A, NR concentration 270 nM). The essentials:
as §1

In assay [15] the test system is PPARg homodimer (NR concentration 180 nM). A digest of the protocol: as §1
Assay [16] deals with PXR:RXRa (NR concentration 270 nM, RXRa partner concentration 90 nM). A digest of the protocol: as §1
The subject of assay [17] is PXR homodimer (NR concentration 270 nM). The essentials: as §1
Assay [18] concerns RARa:RXR (NR concentration 270 nM, RXRa partner concentration 90 nM). A digest of the protocol:
as §1

Assay [19] relates to RARa homodimer (NR concentration 270 nM). A digest of the protocol: as §1
Assay [20] has as its system RARb:RXRa (NR concentration 270 nM, RXRa partner concentration 90 nM). The essentials:
as §1

As to TGAATGAGGTTAAAGATCAGGAAACGTGGCGTCG, the PBM binding z-score in assay [1] was 3.12; in [2], 2.5; in assay [3] it was -0.309; in assay [4], 1.69; in [5], -0.0435; in assay [6], 4.49. Moreover, the PBM binding z-score in assay [7] stood at 5.58; in assay [8], 6.34; in assay [9], 4.41; in assay [10], 6.93; in [11], 2.17; in assay [12], 3.35. The PBM binding z-score in assay [13] is 0.769; in assay [14] it was 0.42; in assay [15] it was 1.22; in assay [16] it was 2.17; in [17], -0.325; in assay [18], 3.49. The results for the PBM binding z-score in assay [19] and in assay [20] were -0.294 and 1.94, respectively.
Turning to TCTTGTAGATCATAGGTTAAGAAAGCCGAAGCCT, the PBM binding z-score in assay [1] is 1.15; in assay [2] it was 0.999; in [3], -0.0576; in [4], 0.991; in [5], 0.0364; in assay [6], 2.8. The PBM binding z-score in assay [7] was 4.38; in assay [8], 5.93; in assay [9], 4.93; in assay [10], 6.23; in [11] it was 1.8; in [12] it was 1.96. For the same sequence, the PBM binding z-score was 0.499 in assay [13]; 1.11 in [14]; 0.856 in assay [15]; 0.84 in [16]; -0.184 in [17]; 1.37 in assay [18]. Besides, the PBM binding z-score in assay [19] worked out at 0.366; in assay [20], 0.882.
Take CGTCCAAGGTCATAGGAGGTTAGTGAAGACAGAT: the PBM binding z-score in [1] is 7.23; in assay [2], 6.11; in assay [3], 2.12; in [4] it was 4.77; in [5], 0.715; in assay [6], 5.61. In addition, the PBM binding z-score in [7] amounted to 4.92; in [8], 5; in [9], 2.04; in assay [10], 3.54; in assay [11], 2.69; in assay [12] it was 3.67. Further, the PBM binding z-score in assay [13] was 0.657; in [14] it was -0.0801; in assay [15], 3; in assay [16] it was 5.46; in [17], 2.22; in assay [18] it was 4.61. Further, the PBM binding z-score in assay [19] was determined as 1.31; in assay [20], 5.06.
For the sequence AGAACGAGGGCACGCTGTGTTGATAGCAGAGTAG, the PBM binding z-score in [1] was 0.77; in assay [2] it was 0.377; in assay [3], -0.602; in [4], 0.159; in assay [5], -1.07; in assay [6], 1.92. Moreover, the PBM binding z-score in assay [7] turned out to be 2.14; in [8], 1.81; in [9] it was 0.262; in assay [10], 1.12; in [11], 4.43; in [12], 3.96. For the same sequence, the PBM binding z-score in assay [13] was 0.394; in assay [14], -0.216; in [15], -0.372; in [16], 0.28; in assay [17], -0.446; in assay [18], 0.799. Further, the results for the PBM binding z-score in assay [19] and in assay [20] were -0.803 and 2.39, respectively.
Turning to CCTACCGGGCCATTCAGAGGTCATTGATCATATG, the PBM binding z-score in [1] was found to be 3.15; in [2], 4.65; in [3] it was 6.83; in assay [4], 4.07; in assay [5], 0.358; in assay [6], 3.77. The PBM binding z-score in [7] was 1.05; in assay [8], 2.26; in assay [9], 0.311; in [10], 1.27; in [11], 0.333; in [12], 1.62. Besides, the PBM binding z-score in assay [13] is -0.171; in [14] it was -0.538; in assay [15], 2.87; in assay [16], 5.36; in [17], 2.87; in assay [18] it was 5.57. The PBM binding z-score in [19] amounted to 0.404; in [20], 3.29.
In the case of ATCAAAAGGTCGTGAGGTGAGTATACAGAAAGGC, the PBM binding z-score turned out to be 5.1 in [1]; 4.46 in [2]; 0.539 in [3]; 3.63 in assay [4]; 1.22 in assay [5]; 5.2 in [6]. The PBM binding z-score turned out to be 4.38 in assay [7]; 4.66 in [8]; 1.92 in assay [9]; 3.33 in assay [10]; 0.609 in [11]; 2.81 in assay [12]. Also, the PBM binding z-score in assay [13] was 1.96; in [14] it was 1.55; in assay [15], 2.38; in assay [16], 3.53; in [17], 1.09; in [18], 4.34. In addition, the PBM binding z-score in [19] is 1.26; in assay [20], 4.29.
CCTTCTGGGCCAAAAAGGTCATTGATGCCGATAA: the PBM binding z-score in assay [1] amounted to 3.46; in assay [2], 4.33; in assay [3] it was 2.97; in [4], 3.9; in [5], 0.645; in assay [6], 4.48. The PBM binding z-score in [7] stood at 2.52; in assay [8], 3.9; in [9] it was 1.16; in assay [10] it was 2.59; in assay [11] it was 3.91; in assay [12], 3.68. Moreover, the PBM binding z-score in assay [13] is -0.102; in [14], -0.685; in [15], 3.67; in assay [16], 4.74; in [17], 4.12; in assay [18] it was 5.1. Moreover, the PBM binding z-score was determined as 1.14 in assay [19] and 3.83 in assay [20].
